# Source: PubChem BioAssay
# Sfp PPTase inh – qHTS Assay for Inhibitors of Bacillus subtilis Sfp phosphopantetheinyl transferase (PPTase); Biochemical Sfp PPTase activity, qHTS; Potency, µM, inactives show largest response in the series, negative = inhibition, usual class: inhibitors; 3.5% of 310,000 active; AID 1490, 2009;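 note: the enzyme is Sfp with the accession as filed and its product quenches rhodamine fluorescence; 0% = enzyme reaction without inhibitor and -100% = no enzyme wells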
#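 After 15 min at room temperature with compound, 15 nM Sfp received 5 uM rhodamine-CoA plus 12.5 uM BHQ-2-ybbR (50 mM Hepes pH 7.6, 10 mM MgCl2). Rate came from the fluorescence difference over 30 min, ex 525/em 598 nm.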
# Tau fibril FP – qHTS for Inhibitors of Tau Fibril Formation, Fluorescence Polarization; Microtubule-associated protein tau (Homo sapiens), P10636; K18 P301L tau heparin fibrillization, Alexa594 FP, 6 h; Potency, µM (top dose mostly 57.7 µM), without a hit: at the highest dose activity, negative = inhibition, hits mostly inhibitors; 0.39% of 280,000 active; AID 1468, 2008; note: nearly all actives have a fitted effect of over 55% in size
# Target sequence (P10636 561-689 P618L limits assumed): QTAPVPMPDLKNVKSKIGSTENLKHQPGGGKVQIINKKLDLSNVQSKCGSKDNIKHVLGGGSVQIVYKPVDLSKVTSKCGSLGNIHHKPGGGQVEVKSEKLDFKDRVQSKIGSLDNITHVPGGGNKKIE
#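 Recombinant K18 P301L […], labeled with Alexa 594 at 0.24 uM over 15 uM unlabeled; heparin inducer 20 uM final; 37 C, 6 hr; FP endpoint.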
# PLK1 PBD block – qHTS for Inhibitors of PLK1-PDB (polo-like kinase 1 - polo-box domain): Primary Screen | Plk1 PBD binding of FITC phosphopeptide, fluorescence polarization | AID 720504, 2013 | 2.8% of 360,000 active | Serine/threonine-protein kinase PLK1 (Homo sapiens), P53350 | Potency, µM, for inactives: max response, negative = inhibition, most hits filed as inhibitors; note: series mostly up to about 57 µM; nearly all actives have a fitted effect of over 65% in size
# Tau fibril ThT – qHTS for Inhibitors of Tau Fibril Formation, Thioflavin T Binding | recombinant tau K18 P301L, heparin-induced fibrillization, ThT fluorescence | Potency, µM (doses to about 57.4 µM), for inactives: top-dose activity, negative = inhibition, hits mostly inhibitors | 2.1% of 270,000 active | AID 1460, 2008; note: nearly all actives have a fitted effect of over 55% in size
#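 Using a mix of unlabeled (15 uM) and Alexa 594-labeled (0.24 uM) tau K18 P301L, heparin-triggered fibrillization over 6 hr at 37 C was scored by ThT fluorescence.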
# Tau fluor counter – Counterscreen qHTS for Inhibitors of Tau Fibril Formation, Fluorescence Polarization. Potency, µM (top dose mostly 57.7 µM), without a hit: top-dose activity change, negative = decrease. AID 1463, 2008. tau K18 P301L (four-repeat tau fragment) Alexa594 fluorescence, heparin fibrillization. 0.93% of 280,000 active; note: nearly all actives have a fitted effect of over 55% in size
#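 Human K18 P301L tau (15 uM unlabeled plus 0.24 uM Alexa 594-labeled, final) in 100 mM sodium acetate pH 7 was mixed with compound and 20 uM heparin and incubated 6 hr at 37 C.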
# VDR inh – Inhibitors of the vitamin D receptor (VDR): qHTS. AID 504847, 2011. Vitamin D3 receptor (Homo sapiens), P11473. 0.93% of 400,000 active. VDR-SRC2-3 peptide fluorescence polarization, 2 h. Potency, µM, for the others: max response, negative = inhibition, actives largely listed as inhibitors
# Target sequence (P11473 whole entry, looked up): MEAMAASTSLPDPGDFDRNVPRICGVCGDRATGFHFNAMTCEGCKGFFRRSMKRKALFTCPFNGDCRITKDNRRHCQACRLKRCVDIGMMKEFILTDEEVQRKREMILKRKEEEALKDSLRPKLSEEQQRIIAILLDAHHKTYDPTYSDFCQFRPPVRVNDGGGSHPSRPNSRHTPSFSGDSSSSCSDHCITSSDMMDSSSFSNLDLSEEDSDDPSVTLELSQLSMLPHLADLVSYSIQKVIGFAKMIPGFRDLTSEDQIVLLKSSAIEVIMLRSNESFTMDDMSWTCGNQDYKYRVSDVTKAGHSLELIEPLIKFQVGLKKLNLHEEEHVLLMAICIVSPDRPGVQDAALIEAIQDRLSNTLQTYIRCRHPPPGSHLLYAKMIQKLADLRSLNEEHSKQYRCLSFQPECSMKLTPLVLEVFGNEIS
#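 Inhibition of the VDR/SRC2-3 peptide interaction is quantified by fluorescence polarization. Compounds (23 nl, pintool) incubate with the reagents for 2 hours at ambient room temperature.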
# * marks the source's active call; other numbers are inactive results; ? = inconclusive; · = not tested or not shown; ! = a repeat was not active; [ ] = dose if it differs, or a comment. The list is not random: actives were taken first. Their share in the collection is about 6%. Calls come from the whole dose curve; as a rule, active = well fitted curve in the direction sought with a large enough effect; inconclusive = small, poorly fitted or top-dose-only effect, or another doubt; inactive = no such curve, though single readings can be large; an effect the other way counts as inactive or inconclusive. Unless noted, % is set by controls: 0 for no effect and ±100 for the full control effect; potency is the fitted concentration of half-maximal effect.
SMILES,Sfp PPTase inh,Tau fibril FP,PLK1 PBD block,Tau fibril ThT,Tau fluor counter,VDR inh
COC(=O)c1ccccc1NC(=O)c1nc(-c2ccc(Cl)cc2)n2c1CCCCC2,·,-14%,·,1%,-8%,3%
CCOc1ccc(CNC(=O)Cn2nc(C)n3cccc3c2=O)cc1,·,-15%,·,22%,1%,15%
CCCC(=O)N1CCC1(C)C(=O)Nc1ccc(OC)c(OC)c1 (centres undefined),·,·,4%,·,·,·
C(=N\Nc1nn2cnnc2c2ccccc12)/c1ccco1,50µM*,-4%,-4%,?,-22%,?
O=C(c1ccc(OC2CCN(Cc3ccc(F)cc3)CC2)cc1)N1CCCC1,8%,·,-11%,·,·,-10%
Cc1nc(C)c(/C(O)=C\c2nc3ccc([N+](=O)[O-])cc3oc2=O)o1,56µM*,1%,-3%,?,-8%,-1%
COc1ccc(-c2[nH][nH]c(=O)c2NC(=O)c2ccccn2)cc1,·,·,-5%,·,·,·
CO[C@@H]1COC(=O)[C@H](C)NC(=O)[C@@H](C)COC(=O)[C@H](C)NC(=O)C/C=C\[C@H]1C,-8%,-4%[11.6 µM],·,-5%[11.5 µM],-3%[11.6 µM],·
CN1CCc2c(sc3ncn4nc(-c5ccccc5O)nc4c23)C1,-3%,?,·,28µM*,-26%,·
COc1ccc(Nc2nc(N3CCCC3)nc(N3CCCC3)n2)c(OC)c1,?,?,4%,?,?,-9%
CCOc1ccc(NC(=O)Cc2ccccc2)c([N+](=O)[O-])c1,11%,15%,-17%,-17%,-16%,-13%
CCC(=O)N1CCN(c2ccc(NC(=O)c3ccc([N+](=O)[O-])o3)cc2)CC1,-1%,5%,0%,3.2µM*,-22%,8%
CN(CCCNC(=O)Cn1ncc2c([nH]c3ccccc32)c1=O)Cc1ccccc1,·,-2%,·,3%,-1%,5%
O=C(NCCc1nnc2ccc(NCc3ccc(F)cc3)nn12)c1ccccc1,10%,-1%,-5%,5%,-6%,-17%
CC1=CC(=C(C#N)c2nc3ccccc3s2)C=C(C)N1c1ccc(F)cc1,7%,16%,21µM*,-8%,?,1%
C=C(C)CN=CC1(C)CCC(C)=CO1 (centres undefined),·,·,-1%,·,·,-5%
CCOC(=O)CSC1=C(C#N)C(c2ccccc2)C(C(C)=O)=C(C)N1 (centres undefined),79µM*,-3%,-27%,-4%,-6%,41%
Cc1c(N(C)C(=O)c2ccco2)c(=O)n(-c2ccccc2)n1C,16%,3%,27µM*,-3%,2%,-27%
COc1cc(Cl)c(C)cc1NC(=O)Cn1ncc2c3ccccc3n(Cc3ccccc3)c2c1=O,·,-1%,·,4%,-17%,5%
O=C(O)CC1c2ccccc2CCN1C(=O)Nc1cc(Cl)ccc1Cl (centres undefined),·,6%,·,-2%,8%,-2%
O=C1NN(c2cccc(Br)c2)C(=O)/C1=C/c1ccc(-c2cc([N+](=O)[O-])ccc2O)o1,16%,?,19µM*,2.8µM*,4.5µM*[quencher],-16%
O=C1S/C(=C\c2ccccc2)C(=O)N1CC(O)Cn1c2ccccc2c2ccccc21 (centres undefined),-8%,-2%,-4%,-11%,-16%,11%
O=C(Nc1ccc(Cl)c(Cl)c1)OCc1cccnc1,9%,14µM*,-9%,18%,?,-3%
O=C(NC(=S)Nc1ccc(Cl)cc1)c1cncc(Br)c1,·,·,-9%,·,·,-11%
Cc1ccc(C(=O)NCCN2CCC(n3c(=O)[nH]c4ccccc43)CC2)cc1C,·,·,-12%,·,·,·
SMILES,Sfp PPTase inh,Tau fibril FP,PLK1 PBD block,Tau fibril ThT,Tau fluor counter,VDR inh
COc1cccc(=O)c2c(C)n(-c3cc(C)cc(C)c3)c(C)c12,-24%,?,-12%,28µM*,-15%,-9%
S=c1[nH]nc(-c2ccccn2)n1/N=C/c1ccco1,45µM*,5%,-9%,-6%,-5%,-1%
CCc1nc(SCC(=O)Nc2ccc(N(CC)CC)cc2)n[nH]1,·,·,30µM*,·,·,7%
CSc1ccc(CCNC(=O)CCc2c(C)nc3c4cccnc4nn3c2C)cc1,·,12%,·,-5%,0%,-6%
COc1ccc2[nH]cc(CCn3ccc(O)c(C/C=C/c4ccccc4)c3=O)c2c1,13%,?,-8%,?,25µM*[quencher],7%
COc1ccc(N(C)S(=O)(=O)c2cccc(C(=O)N3CCN(c4ccccc4)CC3)c2)cc1,·,·,1%,·,·,10%
O=P(c1ccccc1)(c1ccccc1)c1nc(-c2ccc(Cl)cc2)oc1N1CCOCC1,?,-10%,24µM*!,?,-23%,?
NNC(=O)CN1C(c2ccccc2Br)=Nc2ccc(Br)cc2C1c1ccccc1 (centres undefined),0%,0%,-10%,-5%,-3%,71µM*
COC(=O)CSc1nnc(COc2ccc3ccccc3c2)o1,1%,·,-17%,·,·,2%
O=C(COC(=O)COc1ccccc1)Nc1ncc([N+](=O)[O-])s1,·,·,17µM*,·,·,?
COc1cc(NS(=O)(=O)c2ccc(NC(=O)C(C)Oc3ccc(Cl)cc3Cl)cc2)nc(OC)n1 (centres undefined),·,-5%,·,-12%,-14%,-3%
O=C(CN(c1ccccc1)S(=O)(=O)c1ccccc1)N/N=C/c1ccco1,11%,-4%,-8%,-5%,-2%,-25%
Cc1ccc(-c2cc(O)cc3sc(=O)oc23)cc1C,-14%,22µM*,-5%,?,16µM*[quencher],-6%
COc1ccccc1CNC(=O)/C=C/c1cc2c(cc1Br)OCO2,8%,-1%,-9%,6%,-4%,4%
CCc1ccc(S(=O)(=O)Nc2ccc(O)c3c(=O)cc(-c4ccccc4Cl)oc23)cc1,11%,?,-9%,-5%,?,11%
CCCC[C@H](CN[C@@H](CNC)[C@H](C)CC)NCCC12CCC(CC1)C2,6%,·,?,·,·,-15%
O=C1C(=C(I)I)c2ccccc2-c2ccccc21,·,·,4.7µM*,·,·,35µM*
O=C(CSc1ncn[nH]1)NCc1ccccc1,11%,-2%,-9%,-8%,-5%,-12%
